This note sets out measurements from PubChem BioAssay AID623868 (Vanderbilt High Throughput Screening Facility, 2012).

Molecules are shown by their SMILES. Out of some 2,100 compounds screened, about 760 (36%) were called active.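 The calls were made as follows: active = thallium-flux fluorescence traces judged by eye to show enhanced or reduced glutamate response, manual score 1 or -1, so both directions (some results past the limit were not filed as active); inactive = the rest, including fluorescent or raised-baseline compounds.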 Not all results are given here.

The nature of this experiment: non-GIRK thallium flux modulation in mGlu8 cells, confirmation, counter-screen for GIRK activator project, cell-based, HEK-293 rmGlu8, no GIRK (AID 623868).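 Also: extra codes mark interference with 3 for fluorescent and 4 for baseline rise.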 Particulars: thallium flux fluorescence, at 10 µM, actives lie on both sides, codes: 1 enhancer, -1 blocker, 0 none, thallium stimulus containing EC20 glutamate. In general terms: Counterscreens check selectivity or assay interference.
Turning to `CC1(C)CC(=O)C2=C(C1)NC(SCC(=O)Nc1ccccc1)=C(C#N)C2c1ccco1` (stereo not given), the manual score was 0.5 (inactive).
Then `O=C1CN(C(=O)CSc2nc3ccccc3c(=O)n2Cc2ccc(F)cc2)c2ccccc2N1`, with 1 (active).
Then `COc1cc(OC)cc(C(=O)NC(=S)NCCc2ccccc2)c1`, with 0 (inactive); and `CC(C)(C)c1nnc(N/N=C/c2ccccc2)n(N)c1=O`, with 0 (inactive).
As for `O=c1c2ccccc2[nH]c(=S)n1C1CCCCC1`, the manual score is 1 (active).
The same measure for `O=C(NNC(=O)c1cccnc1SCc1cccc([N+](=O)[O-])c1)c1cccnc1`: 0 (inactive); for `CN(C)CCCOc1ccc(C(C)(C)c2ccccc2)cc1`: 0 (inactive); for `CCOc1ccc(-n2c(SC(C)C(=O)OC)nc3c(c2=O)SCC3)cc1` (stereo not given): -1 (active).
In the case of `Cc1ccccc1NC(=S)NC(=O)CCc1ccccc1`, the manual score was 1 (active).
Then `COc1ccc(-c2nnc(NC(=O)c3ccc(S(=O)(=O)N4CCCc5ccccc54)cc3)o2)cc1`, with 1 (active).
On to `Cc1cc(C)c(NC(=O)/C(=C/c2ccco2)c2ccccc2)c(C)c1`, for which the manual score was 0 (inactive).
Turning to `CCN(CC)CCN(CC)Cc1ccccc1Br`, the manual score is 0 (inactive).
The same measure for `CCN1C(=O)/C(=C/c2ccc(C)s2)NC1=S`: 0.5 (inactive); for `CCc1ccc(Nc2nc3ccccc3c(=O)s2)cc1`: 1 (active); for `CCCOc1ccc(NCC(=O)Nc2ccc(C)cc2C)cc1`: 0 (inactive).
The same measure for `CC(C)CC(=O)NC(=S)Nc1nc(-c2cccc3ccccc23)cs1`: 0 (inactive); for `COc1ccc(N/C(C)=C2/C(=O)C(=O)N(CCO)C2c2ccc(Br)cc2)cc1` (stereo not given): 0 (inactive); for `CS(=O)(=O)Nc1ccc(C2=NN(C(=O)C3CCCCC3)C(c3cccs3)C2)cc1` (stereo not given): -1 (active).
The same measure for `CC1CCCC(NC(=S)Nc2ccc(SC(F)F)cc2)C1C` (stereo not given): 0 (inactive); for `CC(C)CNC(=S)NC(=O)c1ccccc1Cl`: 1 (active); for `CCOC(=O)C(CC)Sc1nnc2cc(C)c3ccccc3n12` (stereo not given): -1 (active).
As to `C/C(=N/NC(=O)c1ccncc1)c1cc2ccc(O)cc2oc1=O`, the manual score was 0 (inactive).
Then `CC1CSc2ccccc2NC1=S` (stereo not given), with 0 (inactive); and `COC(=O)C(C)N(C(=O)c1cccc(Cl)c1)c1c(C)cccc1C` (stereo not given), with -1 (active); and `CCOC(=O)CSC1=C(C#N)C(=O)NC(c2ccc(OC)c(OC)c2)S1` (stereo not given), with 0 (inactive).
Then `Cc1ncoc1C(=O)Nc1ccc(Oc2ccccc2)cc1`, with 0 (inactive); and `C=CCn1c(SCC(=O)Nc2sccc2C(N)=O)nc2ccc(Cl)cc2c1=O`, with 1 (active); and `C/C(=N\NC(=S)Nc1ccc(F)cc1)c1ccc2c(c1)OCCO2`, with 1 (active).
Consider `COc1ccc(C(CCNCc2ccccc2F)c2ccc(F)cc2)cc1` (stereo not given), for which the manual score is 0 (inactive).
In the case of `CC(=O)Oc1ccc2c(c1)Oc1cc(OC(C)=O)ccc1C21OC(=O)c2ccccc21`, the manual score is 3 (inactive).
Consider `C=CCNC(=S)Nc1sc2c(c1C(=O)OCC)CC(C)(CC)OC2` (stereo not given), for which the manual score is 1 (active).
Then `CCCOc1cccc(C(=O)NC(=S)Nc2cccc(C(F)(F)F)c2)c1`, with 1 (active); and `CCCc1cc(-c2n[nH]c(=S)n2Cc2ccccc2)cs1`, with 1 (active).
The same measure for `Cc1nn(CC(=O)Nc2ccc(Cl)c(S(=O)(=O)N(C)C)c2)c(C)c1[N+](=O)[O-]`: 0 (inactive); for `Fc1cccc(/C=N/NC(=S)Nc2ccccc2Cl)c1`: 1 (active).
In the case of `Cc1ccc2c(c1)NC(=O)CC(c1ccccc1)=N2`, the manual score is 0 (inactive).
The same measure for `CC1CCN(c2ccccc2NC(=S)NC(=O)c2cccs2)CC1`: 1 (active).
As for `O=C(Nc1cccc(-c2nnc(-c3ccccc3)o2)c1)C1CCCO1` (stereo not given), the manual score was 0 (inactive).
The same measure for `CCC(CC)c1nnc(NC(=O)C2COc3ccccc3O2)s1` (stereo not given): 0 (inactive).
For the molecule `O=C(NNc1ccccc1Br)C(=O)n1ccc2ccccc21`, the manual score was 1 (active).
Then `Cc1ccc(NC(=O)c2ccc(COc3ccc4c(c3)CCC4)cc2)c(C)c1`, with 0 (inactive); and `COc1ccc(-c2c(S(=O)(=O)c3ccccc3)cnn2-c2ccccc2)cc1`, with 0 (inactive).
Then `Cc1conc1NC(c1cccs1)c1ccc2cccnc2c1O` (stereo not given), with 0.5 (inactive); and `Cc1ccc(C)c(NC(=S)c2nc3ccccc3s2)c1`, with 1 (active); and `CCNC(=S)NNC(=O)c1cccn(Cc2ccc(Cl)cc2)c1=O`, with 0 (inactive).
With `CCCCNc1c2c3c(cccc3n(C)c1=O)C(=O)c1ccccc1-2`, the manual score is 3 (inactive).
Then `Cc1ccccc1C(=O)Nc1nc(=S)ss1`, with 1 (active).
Then `CC(C)CCn1c(S(=O)(=O)O)nc2ccccc21`, with 0 (inactive); and `N=c1n(CCN2CCCCC2)c2ccccc2n1CC(O)COc1ccccc1` (stereo not given), with 0 (inactive).
The same measure for `Cc1ccc(C2CC2C(=O)NNC(=S)Nc2cccc(Cl)c2)cc1` (stereo not given): 0 (inactive); for `O=C(O)C1C2C=CC3(CN(C4CCCC4)C(=O)C13)O2` (stereo not given): 0 (inactive).
As for `COCCNCCOc1ccccc1-c1ccccc1`, the manual score is 0 (inactive).
Then `Cc1cccc(C)c1NC(=S)NC(=O)CCc1ccccc1`, with 1 (active); and `O=[n+]1c2c(n([O-])c3cc(F)c(N4CCCC4)cc31)CCCC2`, with 3 (inactive).
Turning to `CCCCCCCCCn1c2c(c(=N)c3c1CCC3)CCC2`, the manual score is 0 (inactive).
The same measure for `NC(=O)Nc1cccc2ccccc12`: 0 (inactive); for `O=C1CC(c2ccco2)Sc2nc3ccccc3n21` (stereo not given): 0 (inactive).
As to `O=C(NC(=S)Nc1ccc(N2CCCCC2)c(Cl)c1)c1cccs1`, the manual score is 1 (active).
The same measure for `CCCCOC(=S)NC(=O)c1sc2ccccc2c1Cl`: 1 (active).
The same measure for `COC(=O)C1=NN(C(=O)c2ccc(Cl)cc2)C(O)(c2ccccc2)C1` (stereo not given): 1 (active).
The same measure for `O=C(Cn1nc(Cc2ccncc2)c2ccccc2c1=O)N1CCN(C(=O)c2ccco2)CC1`: 0 (inactive); for `CC(=O)CN1Cc2ccccc2/C1=N\C(=O)Nc1ccccc1`: 0 (inactive).
Take `CC(=O)c1ccc(OC(=O)N(c2ccccc2)c2ccccc2)cc1`: the manual score was 0 (inactive).
Consider `Cc1ccc(-c2n[nH]c(=S)n2/N=C/c2cccs2)cc1`, for which the manual score is 1 (active).
Then `CCCCOc1ccccc1C1C(C(=O)OC)=C(C)N(C)C(C)=C1C(=O)OC`, with 0 (inactive).
